{
  "source": "the antibiotic and cytotoxicity screens of Wong et al. (2023)",
  "note": "Among all 39,000 compounds or so, about 3,300 (8.5%) were called active. The full list was thinned out, with actives kept by preference.",
  "data": [
    {"test_system": "HepG2", "assay": "cytotoxicity call (relative viability < 0.9)", "conditions": "10 µM", "values": [
      {"smiles": "NC[C@@H](O)c1ccc(Br)cc1", "cytotoxicity call": "inactive"},
      {"smiles": "CCOC(OCC)P(=O)(O)CCCN", "cytotoxicity call": "inactive"},
      {"smiles": "O=c1[nH]c2ccccc2n1C1CCN(Cc2ccc(-c3nc4cc5[nH]cnc5cc4nc3-c3ccccc3)cc2)CC1", "cytotoxicity call": "active"},
      {"smiles": "Nc1ccc(-c2ccccc2)cc1", "cytotoxicity call": "inactive"},
      {"smiles": "C[C@@H]1CN([C@@H](C)CO)C(=O)CCCn2cc(nn2)CO[C@@H]1CN(C)C(=O)Oc1cccc2ccccc12", "cytotoxicity call": "inactive"},
      {"smiles": "CNc1ccccc1C(=O)O", "cytotoxicity call": "inactive"},
      {"smiles": "CC1=NCCN=C(C)C1N1CCOCC1", "cytotoxicity call": "inactive"},
      {"smiles": "CC1(C)C(O)CC(=O)C2(C)C1CC(=O)C1(C)C2CCC2(C)C(c3ccoc3)OC(=O)C3OC321", "note": "(configuration not stated)", "cytotoxicity call": "inactive"},
      {"smiles": "CN1[C@@H]2C[C@@H](O)C[C@H]1[C@@H]1O[C@@H]12", "cytotoxicity call": "inactive"},
      {"smiles": "O=C1CC[C@@H]2NCC[C@H]2N1", "cytotoxicity call": "inactive"},
      {"smiles": "C[C@@H]1C(=O)NC[C@@H]2CN(CC3CC3)C[C@@H]21", "cytotoxicity call": "inactive"},
      {"smiles": "CC(=O)O.Cc1cc2c(C(C)C)c(O)c(O)c(C=O)c2c(O)c1-c1c(C)cc2c(C(C)C)c(O)c(O)c(C=O)c2c1O", "cytotoxicity call": "inactive"},
      {"smiles": "CCCCOC(=O)C1=CC(=O)CC(C)(C)O1", "cytotoxicity call": "active"},
      {"smiles": "C=CC1CN2CCC1CC2C(OC(=O)OCC)c1ccnc2ccc(OC)cc12", "note": "(configuration not stated)", "cytotoxicity call": "inactive"},
      {"smiles": "COCCCNC(=O)[C@]1(Cc2ccccc2N=[N+]=[N-])N=C(c2ccc(OCCCO)cc2)O[C@@H]1c1ccccc1N=[N+]=[N-]", "cytotoxicity call": "inactive"},
      {"smiles": "O=C(NCc1ccccn1)[C@]12CNC[C@H]1COC2", "cytotoxicity call": "inactive"},
      {"smiles": "Nc1ccccc1N1CCNCC1", "cytotoxicity call": "inactive"},
      {"smiles": "C[C@H](N)Cn1ccc2cc(F)c(Cl)cc21", "cytotoxicity call": "inactive"},
      {"smiles": "Cc1csc(CCN)n1", "cytotoxicity call": "inactive"},
      {"smiles": "CN1CCC2(C)c3cc(O)ccc3N(C)C12.O=C(O)C=CC(=O)O", "note": "(configuration not stated)", "cytotoxicity call": "active"},
      {"smiles": "NC1(c2cccc(Cl)c2)CC1", "cytotoxicity call": "inactive"},
      {"smiles": "CCC1CN2CCC1CC2C(O)c1ccnc2ccc(OC)cc12", "note": "(configuration not stated)", "cytotoxicity call": "active"},
      {"smiles": "CC(=O)Nc1ccc(CCN)cc1", "cytotoxicity call": "inactive"},
      {"smiles": "O=[N+]([O-])c1ccc2c3c(cccc13)CC2", "cytotoxicity call": "inactive"},
      {"smiles": "CC12CCC3c4ccc(OC(=O)N(CCCl)CCCl)cc4CCC3C1CCC2O", "note": "(configuration not stated)", "cytotoxicity call": "active"},
      {"smiles": "CC(C(O)c1ccccc1)N(C)C", "note": "(configuration not stated)", "cytotoxicity call": "inactive"},
      {"smiles": "O=C1C=C2C=CC3CC2(O1)C1CCCCN31", "note": "(configuration not stated)", "cytotoxicity call": "active"},
      {"smiles": "CC1OC(OC2C=C3CCC4C(CCC5(C)C(c6ccc(=O)oc6)CCC45O)C3(C)CC2)C(O)C(O)C1O", "note": "(configuration not stated)", "cytotoxicity call": "active"},
      {"smiles": "CNCC(=O)c1ccc(O)c(O)c1", "cytotoxicity call": "inactive"},
      {"smiles": "Cn1cc(N2C[C@@H]3CNC[C@@H]3C2=O)cn1", "cytotoxicity call": "inactive"},
      {"smiles": "N[C@@H](CO)Cc1ccccc1", "cytotoxicity call": "inactive"},
      {"smiles": "C[C@]12CC[C@@H]3c4ccc(OC(=O)N(CCCl)CCCl)cc4CC[C@H]3[C@@H]1CC[C@@H]2OP(=O)(O)O", "cytotoxicity call": "inactive"},
      {"smiles": "COc1cc2c(c(OC)c1OC)-c1ccc(O)c(=O)cc1C(NC(C)=O)CC2", "note": "(configuration not stated)", "cytotoxicity call": "inactive"},
      {"smiles": "O=[As]O[As]=O", "note": "(configuration not stated)", "cytotoxicity call": "active"},
      {"smiles": "CN1C(=O)NC(=O)/C(=C\\c2ccc(O)cc2)C1=O", "cytotoxicity call": "inactive"},
      {"smiles": "CN1C[C@@H]2C[C@H](C(=O)Nc3cccnc3)[C@@H](C1)O2", "cytotoxicity call": "inactive"},
      {"smiles": "C=C(C)[C@@H]1[C@H]2OC(=O)[C@@H]1[C@]1(O)C[C@H]3O[C@]34C(=O)O[C@H]2[C@]14C", "cytotoxicity call": "inactive"},
      {"smiles": "COC(=O)[C@H]1[C@H](CO)[C@H]2Cn3c(cccc3=O)[C@@H]1N2C(=O)C1CC1", "cytotoxicity call": "inactive"},
      {"smiles": "NC[C@H](CC(=O)O)c1ccc(Cl)cc1", "cytotoxicity call": "inactive"},
      {"smiles": "COCCCNC(=O)C1[C@@H]2CC[C@H]1CNC2", "note": "(some centres not stated)", "cytotoxicity call": "inactive"},
      {"smiles": "COCCCNC(=O)[C@@]1(Cc2ccccc2CN=[N+]=[N-])N=C(c2ccc(OCCCO)cc2)O[C@H]1c1ccccc1N=[N+]=[N-]", "cytotoxicity call": "inactive"},
      {"smiles": "COc1cc2c(cc1OC)C1CC(=O)C(CC(C)C)CN1CC2", "note": "(configuration not stated)", "cytotoxicity call": "active"},
      {"smiles": "c1ccc2sc(C3(N4CCCCC4)CCCCC3)cc2c1", "cytotoxicity call": "inactive"},
      {"smiles": "O=C(CN1CCOCC1)c1ccc(O)cc1O", "cytotoxicity call": "inactive"},
      {"smiles": "Nc1nnns1", "cytotoxicity call": "inactive"},
      {"smiles": "CC=Cc1ccc2c(c1)OCO2", "cytotoxicity call": "inactive"},
      {"smiles": "CCCNC(=O)C1=NO[C@]2(CCNC2)C1", "cytotoxicity call": "inactive"},
      {"smiles": "COC(=O)[C@]1(Cc2ccccc2CN=[N+]=[N-])N=C(c2ccc(OCCCO)cc2)O[C@@H]1c1ccccc1N=[N+]=[N-]", "cytotoxicity call": "active"},
      {"smiles": "CN1[C@@H]2CC[C@@H]1CC(N)C2", "note": "(some centres not stated)", "cytotoxicity call": "inactive"},
      {"smiles": "CC12CCC3C(CCC45OC4C(O)=C(C#N)CC35C)C1CCC2O", "note": "(configuration not stated)", "cytotoxicity call": "inactive"},
      {"smiles": "CN(C)C(=O)CN1C[C@H]2CON[C@@H]2C1", "cytotoxicity call": "inactive"},
      {"smiles": "C[C@H]1CN([C@@H](C)CO)C(=O)CCCn2cc(nn2)CO[C@@H]1CN(C)C(=O)Oc1cccc2ccccc12", "cytotoxicity call": "inactive"},
      {"smiles": "CCC1(c2ccccc2)C(=O)NC(=O)NC1=O", "cytotoxicity call": "inactive"},
      {"smiles": "O=C(c1ccco1)N1[C@@H]2CC[C@H]1CNC2", "cytotoxicity call": "inactive"},
      {"smiles": "Cc1ccc2c(CCN)c(C)n(C)c2c1", "cytotoxicity call": "active"},
      {"smiles": "O=C(Cc1ccccc1)c1ccccc1", "cytotoxicity call": "inactive"},
      {"smiles": "O=C(O)c1cc(Cl)ccc1Cl", "cytotoxicity call": "inactive"},
      {"smiles": "Clc1ccc(Cl)cc1", "cytotoxicity call": "inactive"},
      {"smiles": "CC12C(=O)OC(=O)C1(C)C1CCC2O1", "note": "(configuration not stated)", "cytotoxicity call": "active"},
      {"smiles": "Cc1cccc(Cc2c[nH]cn2)c1C.Cl", "cytotoxicity call": "inactive"},
      {"smiles": "CCC(C)C(=O)OC1CC2(C)C(c3ccoc3)OC(=O)CC23OC2(C)OC34C(OC(C)=O)C3(O)C(OC(=O)C5(C)OC5C)C5(C)CC3(O)C(C)(C5CC(=O)OC)C14O2", "note": "(configuration not stated)", "cytotoxicity call": "inactive"},
      {"smiles": "Cc1ccc(C=C2C(=O)NC(=O)NC2=O)cc1", "cytotoxicity call": "inactive"},
      {"smiles": "O=[N+]([O-])OC1COC2C(O)COC12", "note": "(configuration not stated)", "cytotoxicity call": "inactive"},
      {"smiles": "c1csc(N2CCNCC2)n1", "cytotoxicity call": "inactive"},
      {"smiles": "NC(Cc1ccccc1)Cc1ccccc1", "cytotoxicity call": "inactive"},
      {"smiles": "O[C@@H]1[C@@H]2C[C@H]3[C@H]1N[C@@H]1C[C@@H]2[C@@H]3[C@H]1O", "cytotoxicity call": "inactive"},
      {"smiles": "[N-]=[N+]=Nc1ccccc1C[C@]1(C(N)=O)N=C(c2ccc(OCCCO)cc2)O[C@H]1c1ccccc1N=[N+]=[N-]", "cytotoxicity call": "inactive"}
    ]}
  ]
}
